Laboratory results published in ChEMBL document CHEMBL3988442, “University of Dundee, Small-Polar-MMV Screening Library” (2021).
The campaign covered roughly 48,000 compounds. About 13,000 (27%) showed an effect of 50% or more. The list shows a part of the results.

system: Wolbachia pipientis; experiment: Anti-Wolbachia Cell-Based Screen; assay type: functional; set-up: scale not given: in the data most compounds retested in dose-response had high values; conditions: 5 µM

| SMILES | Percent Effect [%] |
| --- | --- |
| CC(C)C(Sc1nccn1C1CC1)C(=O)NCc1cccnc1 (centres undefined) | 93.78 |
| O=C(O)C(F)(F)F.O=C(c1ccncc1)N1CCOC2(CCCN(c3nncs3)C2)C1 (centres undefined) | 123 |
| Cc1nsc(NC(=O)NC2CCCOC2)n1 (centres undefined) | -39.42 |
| CCC(C)(C)NC(=O)CSCc1ccc(S(=O)(=O)N(C)C)o1 | 5.588 |
| Cc1ccc(CNC[C@H]2Cn3cc(-c4ccccc4)nc3CO2)cc1 | -14.25 |
| Cc1ccc(C(=O)N2CCc3c(COCC4CC4)cncc3C2)o1 | -16.58 |
| CCC1COCCN1C(=O)NCc1cccc(-c2cnn(C)c2)c1 (centres undefined) | -16.85 |
| CC(Cn1cccn1)NC(=O)N1CCC(NS(C)(=O)=O)CC1 (centres undefined) | 10.97 |
| CN(C)C(=O)COc1ccccc1CNC1CCc2ncnn2C1 (centres undefined) | -0.6489 |
| Cc1ccc(C2CCCN2CC(=O)N(CCC#N)c2ccccc2)cc1 (centres undefined) | 5.667 |
| CC(C)CN1C[C@@H]2OCC(=O)N(c3ccccc3)[C@@H]2C1 | -2.791 |
| CCS(=O)(=O)N1CCC(c2nnc(CN3CCCC3)n2C2CC2)CC1 | -2.411 |
| CNS(=O)(=O)Cc1ccc(CNC(=O)c2cccc(C)n2)cc1 | 2.12 |
| COCCn1ccc(=O)c(OCC(=O)Nc2ccccc2)c1C | 9.271 |
| Cc1cc(Nc2nc(C)cs2)nc(C2CCCCN2CCO)n1 (centres undefined) | -3.809 |
| O=C(CCc1nc(Cl)n[nH]1)N1CCC2(CCCN(CC3CCC3)C2=O)C1 (centres undefined) | -5.22 |
| COc1ncnc2c1CCN(Cc1nccs1)CC2.O=C(O)C(F)(F)F | 2.06 |
| O=C(NCC1CCCO1)C1CCN(Cc2nc(C3CC3)no2)CC1 (centres undefined) | 8.427 |
| COc1ccccc1OCc1cc(C(=O)N2CCC(NC(C)=O)C2)n[nH]1 (centres undefined) | -14.62 |
| CCCC(C)(C)NC(=O)c1ccc(CC2CC(=O)NC2=O)cc1 (centres undefined) | -6.168 |
| Cc1ccccc1C(=O)N1CCCn2nnc(Cn3cccn3)c2C1 | -4.319 |
| COc1cccc(CCNC(=O)CCS(=O)(=O)C2CCCC2)c1 | 1.804 |
| CCCN1CCc2nc(SCc3c(C)cc(C)cc3C)[nH]c(=O)c2C1 | 4.96 |
| CCc1cnc(C)nc1NCCc1nc(N)cc(O)n1 | 1.724 |
| Cc1cnc(N2CCN3C[C@H](OCc4cccc(C)n4)C[C@H]3C2)nc1.O=C(O)C(F)(F)F.O=C(O)C(F)(F)F.O=C(O)C(F)(F)F | -4.424 |

| SMILES | Percent Effect [%] |
| --- | --- |
| O=C(O)C(F)(F)F.O=C(c1cnccn1)N1C[C@@H]2C[C@@H](c3nc(C4CC4)cs3)O[C@@H]2C1 | 97.61 |
| COc1cccc(CNC[C@@]2(COc3cccnc3)C[C@@H](O)[C@@H](O)C2)c1.Cl.Cl | -11.87 |
| C[C@@H]1CN(C2CCN(c3ccccc3F)CC2)CC[C@]1(C)O | -26.42 |
| COc1ccc(C2CN(c3nc(C)cc(C)n3)CCN2C(C)=O)cc1 (centres undefined) | 87.97 |
| CCN(CC)CCNc1c(-c2ccccc2)c(=O)c1=O | 104.3 |
| O=C(CC1CCCC1)N1CCC(c2noc(-c3ccccn3)n2)CC1 | 138.8 |
| CN1[C@H](CN2CCCC2)C[C@@H]2CN(Cc3ccoc3)CC[C@@H]21.O=C(O)C(F)(F)F.O=C(O)C(F)(F)F.O=C(O)C(F)(F)F | 3.946 |
| Cn1nc2c(cc1=O)CN(CCc1nc3ccccc3c(=O)[nH]1)CC2 | 5.907 |
| CN(C)C(=O)COCc1nn(C)c2c1CCN(Cc1ccco1)C2.O=C(O)C(F)(F)F | -2.792 |
| CC(=O)N1CCN(C(=O)c2cnn(-c3ccccc3Cl)c2)CC1 | -0.729 |
| CCN1CC(C(=O)NC(C)(C)CC)CC1=O (centres undefined) | -10.63 |
| Fc1ccc(C2CN(CCc3ccncc3)CCO2)cc1 (centres undefined) | 89.73 |
| Clc1ccccc1C1CN(CCc2ccncc2)CCO1 (centres undefined) | 118 |
| Cc1ccc(-n2ccnc2)c(C(=O)NCCOCC(F)(F)F)c1 | 1.401 |
| Cc1csc(C2(NCc3nc(-c4ccco4)no3)CCCC2)n1 | -16 |
| CC(C)c1nccn1C1CCCN(C(=O)c2ccc3[nH]nnc3c2)C1 (centres undefined) | -9.073 |
| COc1cc(NC(=O)NCc2cc(C)oc2C)cc(OC)c1 | -2.456 |
| COc1nc2c(cc1C(=O)N1CCCOC(CN3CCCC3)C1)CCC2 (centres undefined) | -1.335 |
| COc1ccccc1OCc1cc(C(=O)N2C[C@@H](C)O[C@@H](C)C2)n[nH]1 | -20.33 |
| O=C(Nc1cc[nH]n1)c1ccc(COCC(F)(F)F)cc1 | 87.88 |
| Cc1ncc(C(=O)NCCNC(=O)c2ccccc2)s1 | 117.1 |
| O=C(Nc1cnn(Cc2ccc(Cl)cc2)c1)N[C@@H]1C=C[C@H](CO)C1 | -9.454 |
| CC1CCN(Cc2cnc(S(=O)(=O)CC3CC3)n2CC2CCCO2)CC1 (centres undefined) | 3.735 |
| Cc1occc1C(=O)N1CCO[C@H]2[C@H](OCc3cccnc3)CC[C@@H]21.O=C(O)C(F)(F)F | 4.513 |
